Assay results: ChEMBL document CHEMBL2218924, “A broad activity screen in support of a chemogenomic map for kinase signalling research and drug discovery” (Biochem J, 2013)

Tests used:
[1] = target: T1, Serine/threonine-protein kinase 17A (Homo sapiens) (UniProt Q9UEE5); conditions: at 10 µM
T1 sequence (whole entry): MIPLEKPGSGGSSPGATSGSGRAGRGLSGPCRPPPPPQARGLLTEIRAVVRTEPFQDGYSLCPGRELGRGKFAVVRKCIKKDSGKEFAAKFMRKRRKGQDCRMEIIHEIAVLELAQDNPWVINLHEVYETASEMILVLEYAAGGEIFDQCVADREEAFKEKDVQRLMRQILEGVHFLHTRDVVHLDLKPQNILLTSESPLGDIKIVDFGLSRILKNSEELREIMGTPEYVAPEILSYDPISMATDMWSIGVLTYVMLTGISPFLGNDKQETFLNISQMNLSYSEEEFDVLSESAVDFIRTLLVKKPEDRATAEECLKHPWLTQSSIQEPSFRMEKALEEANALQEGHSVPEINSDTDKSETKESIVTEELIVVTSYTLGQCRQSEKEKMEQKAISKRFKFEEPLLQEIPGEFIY

[2] = target: T2, Dual specificity tyrosine-phosphorylation-regulated kinase 2 (Homo sapiens) (UniProt Q92630); conditions: at 1 µM
T2 sequence (whole entry): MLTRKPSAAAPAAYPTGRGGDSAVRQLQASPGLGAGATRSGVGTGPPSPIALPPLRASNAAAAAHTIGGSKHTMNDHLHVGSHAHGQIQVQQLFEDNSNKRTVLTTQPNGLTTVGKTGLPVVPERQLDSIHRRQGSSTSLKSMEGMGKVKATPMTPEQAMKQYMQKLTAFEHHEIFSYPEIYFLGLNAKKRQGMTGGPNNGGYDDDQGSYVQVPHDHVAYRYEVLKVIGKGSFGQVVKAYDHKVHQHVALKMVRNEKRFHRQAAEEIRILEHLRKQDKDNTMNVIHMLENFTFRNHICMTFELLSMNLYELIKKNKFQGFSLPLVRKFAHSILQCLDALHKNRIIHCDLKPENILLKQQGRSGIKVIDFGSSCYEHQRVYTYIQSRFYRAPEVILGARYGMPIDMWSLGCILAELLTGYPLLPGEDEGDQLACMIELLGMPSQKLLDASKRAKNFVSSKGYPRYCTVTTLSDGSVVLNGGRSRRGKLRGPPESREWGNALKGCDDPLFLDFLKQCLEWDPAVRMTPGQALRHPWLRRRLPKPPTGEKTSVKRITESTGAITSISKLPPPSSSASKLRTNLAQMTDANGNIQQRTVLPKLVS

[3] = target: T2, Dual specificity tyrosine-phosphorylation-regulated kinase 2 (Homo sapiens); conditions: at 10 µM
[4] = target: T3, Ephrin type-A receptor 1 (Homo sapiens) (UniProt P21709); conditions: at 1 µM
T3 sequence (whole entry): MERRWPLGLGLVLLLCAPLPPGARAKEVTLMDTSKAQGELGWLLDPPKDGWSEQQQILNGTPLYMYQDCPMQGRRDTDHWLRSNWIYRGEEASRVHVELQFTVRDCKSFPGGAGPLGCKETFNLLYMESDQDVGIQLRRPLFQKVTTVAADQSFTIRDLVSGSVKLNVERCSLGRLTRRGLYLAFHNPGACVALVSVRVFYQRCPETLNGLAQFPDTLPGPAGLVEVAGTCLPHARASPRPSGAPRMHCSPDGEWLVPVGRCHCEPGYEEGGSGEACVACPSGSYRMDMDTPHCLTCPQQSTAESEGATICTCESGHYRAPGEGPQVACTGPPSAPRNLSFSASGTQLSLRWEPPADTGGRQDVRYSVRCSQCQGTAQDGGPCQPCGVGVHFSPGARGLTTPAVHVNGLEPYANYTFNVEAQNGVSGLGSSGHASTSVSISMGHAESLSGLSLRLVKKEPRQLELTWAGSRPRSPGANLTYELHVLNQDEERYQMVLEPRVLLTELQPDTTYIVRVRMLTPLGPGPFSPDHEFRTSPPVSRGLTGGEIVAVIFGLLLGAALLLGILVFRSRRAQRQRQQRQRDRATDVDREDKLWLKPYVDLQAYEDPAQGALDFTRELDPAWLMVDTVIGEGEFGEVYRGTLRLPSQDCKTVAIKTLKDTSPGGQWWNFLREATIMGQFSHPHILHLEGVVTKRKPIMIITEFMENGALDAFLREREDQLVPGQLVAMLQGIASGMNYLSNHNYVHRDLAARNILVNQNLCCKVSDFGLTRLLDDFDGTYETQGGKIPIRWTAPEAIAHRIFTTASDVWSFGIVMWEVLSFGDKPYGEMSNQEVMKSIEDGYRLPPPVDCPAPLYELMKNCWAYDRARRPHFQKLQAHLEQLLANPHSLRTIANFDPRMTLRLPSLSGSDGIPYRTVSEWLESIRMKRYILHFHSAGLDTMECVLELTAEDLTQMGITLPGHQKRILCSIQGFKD

[5] = target: T3, Ephrin type-A receptor 1 (Homo sapiens); conditions: at 10 µM
[6] = target: Ephrin type-A receptor 2 (Homo sapiens) (UniProt P29317); conditions: at 1 µM
Chain of Ephrin type-A receptor 2 (Homo sapiens) (P29317 whole entry): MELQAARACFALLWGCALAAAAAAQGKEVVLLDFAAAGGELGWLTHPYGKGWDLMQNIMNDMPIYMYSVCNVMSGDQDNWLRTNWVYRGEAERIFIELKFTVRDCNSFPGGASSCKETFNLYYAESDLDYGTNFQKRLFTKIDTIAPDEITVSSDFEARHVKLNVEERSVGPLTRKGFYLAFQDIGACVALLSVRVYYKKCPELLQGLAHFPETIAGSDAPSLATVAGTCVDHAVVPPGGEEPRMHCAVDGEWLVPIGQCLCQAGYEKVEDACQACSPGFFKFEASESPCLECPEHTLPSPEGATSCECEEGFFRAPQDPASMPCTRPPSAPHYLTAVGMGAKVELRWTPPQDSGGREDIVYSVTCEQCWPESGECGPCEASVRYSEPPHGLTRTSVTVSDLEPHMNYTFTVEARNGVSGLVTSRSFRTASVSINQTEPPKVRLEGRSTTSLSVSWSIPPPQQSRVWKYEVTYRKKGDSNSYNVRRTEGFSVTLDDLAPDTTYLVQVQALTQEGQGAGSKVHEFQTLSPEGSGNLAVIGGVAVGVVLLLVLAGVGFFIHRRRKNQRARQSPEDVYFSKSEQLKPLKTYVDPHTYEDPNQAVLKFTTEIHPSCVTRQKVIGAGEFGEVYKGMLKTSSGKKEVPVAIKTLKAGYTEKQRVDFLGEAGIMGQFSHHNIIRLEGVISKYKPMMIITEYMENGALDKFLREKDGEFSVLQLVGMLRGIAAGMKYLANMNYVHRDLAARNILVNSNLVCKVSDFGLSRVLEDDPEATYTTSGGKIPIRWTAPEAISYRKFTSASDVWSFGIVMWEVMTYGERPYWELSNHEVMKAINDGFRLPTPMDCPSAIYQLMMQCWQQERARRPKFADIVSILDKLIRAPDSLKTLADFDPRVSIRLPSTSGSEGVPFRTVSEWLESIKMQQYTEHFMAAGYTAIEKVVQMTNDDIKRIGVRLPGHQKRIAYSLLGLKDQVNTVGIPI

[7] = target: Ephrin type-A receptor 2 (Homo sapiens) (UniProt P29317); conditions: at 10 µM
[8] = target: T4, Ephrin type-A receptor 3 (Homo sapiens) (UniProt P29320); conditions: at 1 µM
T4 sequence (whole entry): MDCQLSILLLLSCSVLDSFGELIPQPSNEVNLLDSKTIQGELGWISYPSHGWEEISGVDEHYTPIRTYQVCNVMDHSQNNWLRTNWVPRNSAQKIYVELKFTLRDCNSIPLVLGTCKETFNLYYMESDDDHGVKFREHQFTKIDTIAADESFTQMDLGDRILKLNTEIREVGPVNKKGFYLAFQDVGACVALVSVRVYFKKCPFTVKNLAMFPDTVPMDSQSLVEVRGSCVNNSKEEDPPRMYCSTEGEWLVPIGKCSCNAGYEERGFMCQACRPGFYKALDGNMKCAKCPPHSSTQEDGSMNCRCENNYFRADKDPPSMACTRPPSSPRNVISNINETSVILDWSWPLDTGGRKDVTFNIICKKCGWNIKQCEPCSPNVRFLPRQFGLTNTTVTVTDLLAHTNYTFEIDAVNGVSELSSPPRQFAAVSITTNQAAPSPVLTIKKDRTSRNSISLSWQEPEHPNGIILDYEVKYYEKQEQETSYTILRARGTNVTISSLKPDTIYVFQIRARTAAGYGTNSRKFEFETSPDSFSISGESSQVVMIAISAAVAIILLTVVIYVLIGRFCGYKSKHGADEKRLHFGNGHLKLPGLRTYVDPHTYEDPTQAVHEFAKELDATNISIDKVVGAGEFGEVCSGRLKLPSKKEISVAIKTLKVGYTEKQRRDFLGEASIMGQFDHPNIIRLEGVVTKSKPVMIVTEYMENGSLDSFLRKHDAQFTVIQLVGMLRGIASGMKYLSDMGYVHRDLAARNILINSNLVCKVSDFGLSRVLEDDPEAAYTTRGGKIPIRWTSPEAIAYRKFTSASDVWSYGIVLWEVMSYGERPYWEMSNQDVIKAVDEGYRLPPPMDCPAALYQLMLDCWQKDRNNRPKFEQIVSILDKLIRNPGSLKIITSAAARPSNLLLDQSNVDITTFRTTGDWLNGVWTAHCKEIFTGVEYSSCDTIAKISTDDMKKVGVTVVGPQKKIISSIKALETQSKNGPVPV

[9] = target: T4, Ephrin type-A receptor 3 (Homo sapiens); conditions: at 10 µM
[10] = target: Ephrin type-A receptor 4 (Homo sapiens) (UniProt P54764); conditions: at 1 µM
Chain of Ephrin type-A receptor 4 (Homo sapiens) (P54764 whole entry): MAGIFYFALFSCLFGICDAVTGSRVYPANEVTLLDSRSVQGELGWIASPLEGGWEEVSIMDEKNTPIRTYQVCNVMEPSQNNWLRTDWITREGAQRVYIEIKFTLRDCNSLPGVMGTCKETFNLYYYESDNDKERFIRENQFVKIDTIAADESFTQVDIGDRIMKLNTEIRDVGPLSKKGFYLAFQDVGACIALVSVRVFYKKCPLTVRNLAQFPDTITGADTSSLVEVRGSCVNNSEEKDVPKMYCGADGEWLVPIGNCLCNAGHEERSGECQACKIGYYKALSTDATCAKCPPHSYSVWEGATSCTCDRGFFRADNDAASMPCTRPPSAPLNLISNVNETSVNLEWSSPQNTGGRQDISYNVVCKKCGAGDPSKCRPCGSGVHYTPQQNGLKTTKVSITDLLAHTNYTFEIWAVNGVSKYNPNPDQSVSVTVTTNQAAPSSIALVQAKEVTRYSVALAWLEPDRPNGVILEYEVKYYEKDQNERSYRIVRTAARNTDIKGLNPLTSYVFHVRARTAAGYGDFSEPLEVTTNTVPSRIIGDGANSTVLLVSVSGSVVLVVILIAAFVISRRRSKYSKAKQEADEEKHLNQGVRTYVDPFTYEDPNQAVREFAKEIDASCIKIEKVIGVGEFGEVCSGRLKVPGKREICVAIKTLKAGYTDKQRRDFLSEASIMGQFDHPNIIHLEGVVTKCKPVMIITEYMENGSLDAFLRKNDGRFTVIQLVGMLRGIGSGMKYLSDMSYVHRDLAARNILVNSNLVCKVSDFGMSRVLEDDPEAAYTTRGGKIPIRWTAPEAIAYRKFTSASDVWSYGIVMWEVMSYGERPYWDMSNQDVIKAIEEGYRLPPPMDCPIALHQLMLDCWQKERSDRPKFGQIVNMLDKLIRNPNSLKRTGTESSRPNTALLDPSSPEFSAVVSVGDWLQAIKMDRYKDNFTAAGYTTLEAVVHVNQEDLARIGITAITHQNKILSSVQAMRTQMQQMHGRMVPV

[11] = target: Ephrin type-A receptor 4 (Homo sapiens) (UniProt P54764); conditions: at 10 µM
[12] = target: Ephrin type-A receptor 5 (Homo sapiens) (UniProt P54756); conditions: at 1 µM
Chain of Ephrin type-A receptor 5 (Homo sapiens) (P54756 whole entry): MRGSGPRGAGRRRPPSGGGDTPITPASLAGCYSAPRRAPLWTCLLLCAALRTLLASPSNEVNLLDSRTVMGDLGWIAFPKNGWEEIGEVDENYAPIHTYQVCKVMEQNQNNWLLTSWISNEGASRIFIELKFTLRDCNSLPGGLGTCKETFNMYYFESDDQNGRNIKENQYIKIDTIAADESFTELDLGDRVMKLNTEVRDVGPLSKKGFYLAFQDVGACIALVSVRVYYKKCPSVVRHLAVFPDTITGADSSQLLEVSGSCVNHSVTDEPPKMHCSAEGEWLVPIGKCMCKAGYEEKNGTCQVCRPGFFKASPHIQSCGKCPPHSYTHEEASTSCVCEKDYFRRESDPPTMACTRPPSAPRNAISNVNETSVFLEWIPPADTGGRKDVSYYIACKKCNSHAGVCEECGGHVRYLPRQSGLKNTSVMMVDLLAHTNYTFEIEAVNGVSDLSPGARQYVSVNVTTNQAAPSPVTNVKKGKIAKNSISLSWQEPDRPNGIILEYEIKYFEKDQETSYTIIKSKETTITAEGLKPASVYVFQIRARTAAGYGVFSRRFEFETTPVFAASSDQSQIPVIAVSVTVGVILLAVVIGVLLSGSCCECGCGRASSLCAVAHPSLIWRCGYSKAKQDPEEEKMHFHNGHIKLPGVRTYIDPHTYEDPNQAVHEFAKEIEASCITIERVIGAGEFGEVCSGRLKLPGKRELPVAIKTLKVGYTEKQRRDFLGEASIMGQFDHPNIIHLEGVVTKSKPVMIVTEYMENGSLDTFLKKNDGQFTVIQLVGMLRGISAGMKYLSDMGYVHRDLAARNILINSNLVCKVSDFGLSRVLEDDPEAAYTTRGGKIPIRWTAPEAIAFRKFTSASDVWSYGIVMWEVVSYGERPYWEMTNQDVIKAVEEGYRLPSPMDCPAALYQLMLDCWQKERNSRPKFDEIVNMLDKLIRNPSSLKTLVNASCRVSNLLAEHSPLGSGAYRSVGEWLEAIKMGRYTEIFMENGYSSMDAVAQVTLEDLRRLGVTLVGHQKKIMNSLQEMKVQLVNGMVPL

[13] = target: Ephrin type-A receptor 5 (Homo sapiens) (UniProt P54756); conditions: at 10 µM
[14] = target: Ephrin type-A receptor 7 (Homo sapiens) (UniProt Q15375); conditions: at 1 µM
Chain of Ephrin type-A receptor 7 (Homo sapiens) (Q15375 28-998 limits assumed): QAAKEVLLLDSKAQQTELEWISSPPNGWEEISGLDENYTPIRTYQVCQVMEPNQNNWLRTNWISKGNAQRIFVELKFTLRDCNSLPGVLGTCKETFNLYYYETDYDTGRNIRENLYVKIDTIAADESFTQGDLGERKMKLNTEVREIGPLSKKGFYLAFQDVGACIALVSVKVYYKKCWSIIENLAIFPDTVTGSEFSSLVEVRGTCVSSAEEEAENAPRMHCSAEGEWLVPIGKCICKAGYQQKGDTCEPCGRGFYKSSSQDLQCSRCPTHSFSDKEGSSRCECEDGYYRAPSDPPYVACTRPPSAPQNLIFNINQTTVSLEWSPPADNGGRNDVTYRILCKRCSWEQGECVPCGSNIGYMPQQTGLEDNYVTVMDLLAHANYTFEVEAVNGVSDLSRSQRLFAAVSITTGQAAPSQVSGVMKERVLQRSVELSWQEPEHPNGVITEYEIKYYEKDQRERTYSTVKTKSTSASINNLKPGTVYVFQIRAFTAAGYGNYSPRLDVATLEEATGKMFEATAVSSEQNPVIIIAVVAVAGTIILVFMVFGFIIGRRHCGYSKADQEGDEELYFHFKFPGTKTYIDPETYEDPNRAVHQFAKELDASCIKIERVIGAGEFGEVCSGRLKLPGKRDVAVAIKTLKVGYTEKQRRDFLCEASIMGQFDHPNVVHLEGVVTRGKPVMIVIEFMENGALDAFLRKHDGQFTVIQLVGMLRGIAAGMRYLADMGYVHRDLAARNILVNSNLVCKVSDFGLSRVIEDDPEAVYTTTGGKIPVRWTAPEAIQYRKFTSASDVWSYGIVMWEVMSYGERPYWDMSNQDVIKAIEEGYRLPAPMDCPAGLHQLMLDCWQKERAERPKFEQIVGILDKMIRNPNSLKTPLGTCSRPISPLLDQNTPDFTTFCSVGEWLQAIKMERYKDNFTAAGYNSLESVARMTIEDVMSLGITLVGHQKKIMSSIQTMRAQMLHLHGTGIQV

[15] = target: Ephrin type-A receptor 7 (Homo sapiens) (UniProt Q15375); conditions: at 10 µM
[16] = target: T5, Ephrin type-A receptor 8 (Homo sapiens) (UniProt P29322); conditions: at 1 µM
T5 sequence (whole entry): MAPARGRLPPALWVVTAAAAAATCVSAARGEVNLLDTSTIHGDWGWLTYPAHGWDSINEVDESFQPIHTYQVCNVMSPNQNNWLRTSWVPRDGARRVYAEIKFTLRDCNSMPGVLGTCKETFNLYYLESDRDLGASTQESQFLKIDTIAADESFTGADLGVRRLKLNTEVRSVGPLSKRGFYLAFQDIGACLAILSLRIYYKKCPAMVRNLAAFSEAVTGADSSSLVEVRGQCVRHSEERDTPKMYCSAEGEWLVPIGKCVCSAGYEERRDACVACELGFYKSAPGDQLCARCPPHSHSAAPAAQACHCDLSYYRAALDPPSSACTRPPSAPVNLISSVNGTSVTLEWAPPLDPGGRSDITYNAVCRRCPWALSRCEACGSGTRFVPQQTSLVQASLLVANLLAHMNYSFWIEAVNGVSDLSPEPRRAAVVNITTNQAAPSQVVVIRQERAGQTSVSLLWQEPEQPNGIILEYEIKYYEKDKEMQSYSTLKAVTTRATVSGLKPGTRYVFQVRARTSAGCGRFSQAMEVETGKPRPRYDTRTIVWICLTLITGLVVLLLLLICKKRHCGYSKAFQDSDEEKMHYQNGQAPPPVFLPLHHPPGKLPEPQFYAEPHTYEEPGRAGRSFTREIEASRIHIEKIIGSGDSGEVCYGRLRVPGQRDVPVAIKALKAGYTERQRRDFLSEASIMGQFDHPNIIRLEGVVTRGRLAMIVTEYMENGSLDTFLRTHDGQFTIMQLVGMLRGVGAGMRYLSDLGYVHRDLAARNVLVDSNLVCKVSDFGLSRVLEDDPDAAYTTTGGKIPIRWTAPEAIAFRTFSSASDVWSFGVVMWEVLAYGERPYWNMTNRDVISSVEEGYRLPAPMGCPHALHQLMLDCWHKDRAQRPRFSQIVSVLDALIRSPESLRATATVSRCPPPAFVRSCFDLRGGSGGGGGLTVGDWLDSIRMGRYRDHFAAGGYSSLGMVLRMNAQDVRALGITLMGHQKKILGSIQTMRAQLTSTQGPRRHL

[17] = target: T5, Ephrin type-A receptor 8 (Homo sapiens); conditions: at 10 µM
[18] = target: T6, Ephrin type-B receptor 1 (Homo sapiens) (UniProt P54762); conditions: at 1 µM
T6 sequence (whole entry): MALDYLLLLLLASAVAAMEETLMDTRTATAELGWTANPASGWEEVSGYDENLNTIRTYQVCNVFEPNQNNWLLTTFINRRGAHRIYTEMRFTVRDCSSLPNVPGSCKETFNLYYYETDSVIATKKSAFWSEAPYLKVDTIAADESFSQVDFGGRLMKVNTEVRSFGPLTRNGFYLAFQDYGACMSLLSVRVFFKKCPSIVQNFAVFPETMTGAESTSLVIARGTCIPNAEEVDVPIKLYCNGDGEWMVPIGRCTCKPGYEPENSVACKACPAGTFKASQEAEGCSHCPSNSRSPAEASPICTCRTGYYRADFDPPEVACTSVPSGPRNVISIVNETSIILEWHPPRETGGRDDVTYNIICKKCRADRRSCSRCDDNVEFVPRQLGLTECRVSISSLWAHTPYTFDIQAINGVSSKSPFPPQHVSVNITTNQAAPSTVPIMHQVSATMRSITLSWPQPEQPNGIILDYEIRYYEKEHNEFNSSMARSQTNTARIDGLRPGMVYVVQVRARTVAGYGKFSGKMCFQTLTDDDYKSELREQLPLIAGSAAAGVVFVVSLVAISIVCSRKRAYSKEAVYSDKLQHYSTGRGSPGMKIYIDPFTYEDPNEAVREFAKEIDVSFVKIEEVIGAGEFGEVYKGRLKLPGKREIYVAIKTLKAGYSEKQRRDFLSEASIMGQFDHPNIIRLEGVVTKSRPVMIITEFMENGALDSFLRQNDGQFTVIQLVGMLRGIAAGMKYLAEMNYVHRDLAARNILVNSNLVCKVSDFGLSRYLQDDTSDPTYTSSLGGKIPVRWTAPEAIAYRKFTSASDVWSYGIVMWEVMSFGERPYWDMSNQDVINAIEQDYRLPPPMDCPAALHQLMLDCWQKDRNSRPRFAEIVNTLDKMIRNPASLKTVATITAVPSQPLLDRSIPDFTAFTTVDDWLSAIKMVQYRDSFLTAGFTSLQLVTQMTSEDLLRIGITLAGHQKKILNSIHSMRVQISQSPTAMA

Row | SMILES | residual activity [1] [%] | residual activity [2] [%] | residual activity [3] [%] | residual activity [4] [%] | residual activity [5] [%] | residual activity [6] [%] | residual activity [7] [%] | residual activity [8] [%] | residual activity [9] [%] | residual activity [10] [%] | residual activity [11] [%] | residual activity [12] [%] | residual activity [13] [%] | residual activity [14] [%] | residual activity [15] [%] | residual activity [16] [%] | residual activity [17] [%] | residual activity [18] [%]
1 | Nc1n[nH]c2nnc(-c3c(-c4ccccc4)nn4ccccc34)cc12 | 117 | 94 | 88 | 96 | 66 | 91 | 95 | 94 | 93 | 104 | 100 | 91 | 94 | 91 | 83 | 91 | 80 | 98
2 | N#Cc1cnc2cnc(NCc3cccnc3)cc2c1Nc1ccc(F)c(Cl)c1 | 32 |  |  | 95 | 79 | 96 | 87 | 96 | 72 | 103 | 76 | 56 | 46 |  |  |  |  | 100
3 | COc1cccc(-c2cc(=O)c3ccccc3o2)c1N | 70 | 100 | 94 | 99 | 92 | 97 | 117 | 110 | 108 | 109 | 108 | 118 | 96 | 98 | 97 | 105 | 104 | 118
4 | COc1ccc(C(=O)Nc2sc3c(c2C(N)=O)CCCC3)cc1OC | 111 | 98 | 90 | 92 | 111 | 109 | 107 | 110 | 89 | 112 | 95 | 94 | 108 | 92 | 87 | 107 | 85 | 83
5 | N#CCCc1ccc2c(c1)-c1[nH]c3ccc([N+](=O)[O-])cc3c1CC(=O)N2 | 3 | 28 | 12 |  |  |  |  | 77 | 43 |  |  |  |  | 79 | 56 | 77 | 69 | 
